Screening results deposited in PubChem BioAssay by National Center for Advancing Translational Sciences (NCATS).
An excerpt weighted towards active compounds, which were near 11% of everything screened.
HPGD block: HPGD (human) dehydrogenase inhibition | AID 894 | Potency, µM, for inactives: top-dose activity change, negative = inhibition, hits mostly inhibitors | actives 4.3% (n = 150,000) | purified HPGD, NADH fluorescence kinetic, PGE2 substrate; active means well fitted inhibition curve with a large enough effect, not every such curve was filed as active; inconclusive means small, poorly fitted or top-dose-only effect, or another doubt; inactive means no such curve, though single readings can be large or run the other way; further: potency means the concentration at half of the fitted maximal effect; on the % scale 0 is the no-effect control and ±100 the full control effect
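20 nM HPGD preincubated 15 min at room temperature with compound in 50 mM Tris-HCl pH 8, 0.01% Tween 20. Started with 1 mM NAD+ and 30 uM prostaglandin E2; NADH fluorescence (360/450 nm) read 5 times over 30-s intervals, last minus first.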
CBFb-RUNX1 inh: blocks binding between human CBF-beta and RUNX1; Q01196+Q13951; AlphaScreen CBFb-His/RUNX1-biotin binding, biochemical; Potency, µM (top dose mostly 59.8 µM), for inactives: at the highest dose activity, negative = inhibition, usual class: inhibitors; 230,000 tested, under 10 active; further: % of control where 0% means no effect
Target sequence (Q01196 whole entry, looked up): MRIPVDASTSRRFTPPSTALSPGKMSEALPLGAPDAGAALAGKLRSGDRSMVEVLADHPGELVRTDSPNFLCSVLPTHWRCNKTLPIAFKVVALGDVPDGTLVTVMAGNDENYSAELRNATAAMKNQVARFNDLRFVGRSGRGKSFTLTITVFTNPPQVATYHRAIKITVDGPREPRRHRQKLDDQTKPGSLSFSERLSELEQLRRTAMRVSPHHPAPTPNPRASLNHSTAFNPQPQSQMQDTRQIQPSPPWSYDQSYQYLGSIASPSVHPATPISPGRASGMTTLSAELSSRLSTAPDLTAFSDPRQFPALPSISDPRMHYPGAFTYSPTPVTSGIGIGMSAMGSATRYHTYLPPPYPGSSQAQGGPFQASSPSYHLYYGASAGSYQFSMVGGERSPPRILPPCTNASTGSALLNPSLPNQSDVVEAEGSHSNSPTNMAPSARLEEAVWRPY
Target sequence (Q13951 whole entry, looked up): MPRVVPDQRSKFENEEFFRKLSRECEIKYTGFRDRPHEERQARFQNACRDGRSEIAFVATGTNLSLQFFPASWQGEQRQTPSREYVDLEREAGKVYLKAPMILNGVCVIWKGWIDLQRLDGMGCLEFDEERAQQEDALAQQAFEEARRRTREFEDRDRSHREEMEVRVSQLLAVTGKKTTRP
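AlphaScreen binding: CBFb-His and RUNX1-biotin (30 nM each) preincubated 20 min, compound added for 15 min, then nickel and streptavidin beads for 90 min, all at room temperature. Disruption of the interaction by any mechanism counts as activity.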
HTT ATP protect: protects HTT-Q103 PC12 cells, measured by ATP. PC12 HTT-Q103 induced, cytoprotection, ATP luminescence, 40 h. Potency, µM (highest dose often 56.4 µM), for the others: cytoprotection (ATP increase), hits mostly activators. actives 0.14% (n = 230,000). AID 1471; further: potency means the concentration at half of the fitted maximal effect; % of control where 0% means no effect; nearly all actives have a fitted effect of over 45% in size
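Stable PC12 Q103-GFP cells in serum-supplemented, phenol red-free DMEM; induction by tebufenozide at 100 nM final; compound dose series; cell viability quantified luminescently from ATP.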
HttQ103 aggreg: reduces HttQ103-GFP aggregates in PC12 cells; PC12 HttQ103-GFP aggregates, Acumen cytometry, 40 h; Potency, µM (titrated, usually from 46.1 µM), inactives show at the top dose activity change, negative = inhibition, actives largely listed as inhibitors; actives 1.1% (n = 220,000); further: potency means the concentration at half of the fitted maximal effect; on the % scale 0 is the no-effect control and ±100 the full control effect; nearly all actives have a fitted effect of over 60% in size
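PC12 cells stably carrying ecdysone-inducible HTT exon 1 Q103–GFP were induced with tebufenozide (100 nM final) and treated with library compounds in titration. GFP aggregates in lysates were counted by laser scanning cytometry.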
PNC assembly inh: perinucleolar compartment assembly inhibition; AID 2417; activity change (PNC), negative = inhibition, % at 10 µM; PC3M PTB-GFP, PNC prevalence imaging, 16 h; hits give low values; actives 3.1% (n = 140,000);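 active means readout at or below -70, meaning at least 70% loss of cells showing the perinucleolar compartment, a nuclear body marking cancer cells; inconclusive means readout between -30 and a set limit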;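 further: plate controls were DMSO wells for no effect and camptothecin positive control wells for full effect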
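Read-out is percentage of cells bearing a perinucleolar compartment, from automated 20x imaging of fixed, Hoechst-stained PC3M PTB-GFP cells. Cells were seeded 4 h, then exposed 16 h to compound (23 nl of library stock) in duplicate plates.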
ALDH1A1 block: inhibitors of human aldehyde dehydrogenase 1A1; P00352; Purified ALDH1A1, NADH fluorescence, propionaldehyde substrate; Potency, µM (titrated, usually from 75.3 µM), without a hit: at the top dose activity, negative = inhibition, most hits filed as inhibitors; actives 7.3% (n = 220,000); AID 1030; active means well fitted inhibition curve with a large enough effect, not every such curve was filed as active; inconclusive means small, poorly fitted or top-dose-only effect, or another doubt; inactive means no such curve, though single readings can be large or run the other way;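 further: potency means the concentration at half of the fitted maximal effect; plate controls were no enzyme wells and a reference inhibitor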
* marks the source's active call; other numbers are inactive results; u = inconclusive; x = no result given; ! = a repeat was not active; [ ] = another dose, or the depositor's remark. Unless noted, the call rests on the fitted dose curve; in most records, active means well fitted curve in the direction sought with a large enough effect; inconclusive means small, poorly fitted or top-dose-only effect, or another doubt; inactive means no such curve, though single readings can be large; an effect the other way counts as inactive or inconclusive.

SMILES	HPGD block	CBFb-RUNX1 inh	HTT ATP protect	HttQ103 aggreg	PNC assembly inh	ALDH1A1 block
Cc1cccc(CC2CC(=O)N(c3nc4ccccc4s3)C2=O)c1 (configuration not stated)	x	-2%	-49%	-12%	x	-9%
O=C(Cc1noc2ccccc12)NNC(=S)Nc1ccc(Cl)cc1	x	-2%	-2%	4%	x	25µM*
O=C(COC(=O)c1cccc2c1C(=O)c1ccccc1C2=O)NC1CCCCC1	-17%	-29%	-5%[10 µM]	22%	u	u
Cc1cccc(CS(=O)(=O)c2nnc([C@H](Cc3ccccc3)NC(=O)OC(C)(C)C)o2)c1	14µM*	-1%	-159%	u	-1	22µM*
CN1C(=O)/C(=C/c2cc(C(C)(C)C)c(O)c(C(C)(C)C)c2)NC1=S	x	-2%	-28%	1%	x	u
COc1cc(CC(=O)O)ccc1O	7%	6%	-2%	-22%[9.22 µM]	x	25µM*!
CCN(C(=O)CN(C)Cc1cccc(Cl)c1Cl)c1c(N)n(Cc2ccccc2)c(=O)[nH]c1=O	-15%	2%	10%[10 µM]	3%	-98*	8%
C=C1C2CC[C@@]3(C)C(c4ccoc4)OC(=O)C[C@@]13OC1CC(OC(C)=O)C(C)(C)C(CC(=O)OC)[C@@]12C (some centres not stated)	-3%	29%	-49%	x	x	8%
O=C(CN1CCOCC1)Nc1cc([N+](=O)[O-])ccc1Cl	x	9%	-9%	-5%	x	-6%
COCCCNC(=O)/C(C#N)=C1\N=C(NC(=O)c2cccs2)c2ccccc21	x	-2%	-10%[10 µM]	-3%[9.22 µM]	x	4µM*
CN(Cc1ccccc1)S(=O)(=O)c1ccc(NC(=S)NC(=O)C(C)(C)C)cc1	-15%	-8%	1%[10 µM]	5%	-5	13µM*
CN1CCN(C(=O)c2nc3ccc(Cl)cc3[nH]2)CC1	-17%	5%	-46%	x	x	-2%
CCc1ccc(NC(=O)CSCCO)cc1	20µM*	6%	x	8%	32	-4%
Cc1ccc(NC(=S)NCc2ccccc2)cc1[N+](=O)[O-]	13µM*	-4%	20%[10 µM]	-2%	7	-13%
CCCCCCCCCCCCCCCCCCCCCCO	-4%	2%	-8%	-7%	x	1%
CCN1C(=O)/C(=C/c2cnn(C)c2C)SC1=S	-1%	0%	11%	15%	-10	u
O=C(Nc1cccc2c1CCCC2)C1CCN(c2nnnn2-c2ccccc2)CC1	-10%	10%	6%[10 µM]	-9%	u	8.9µM*
COC(=O)C1=C(C)NC(=S)NC1c1sccc1C (configuration not stated)	x	-19%	u	-4%	x	11µM*
O=C(Nc1ccc(Cl)cc1)Nc1ccc(S(=O)(=O)Nc2ncccn2)cc1	x	-1%	-88%	4%	x	-3%
CCn1c(SCC(=O)N2CCN(c3ccc(F)cc3)CC2)nc2ccccc2c1=O	-18%	3%	-7%	-8%	-15	25µM*
O=C(O)CC(C(=O)O)N1C(=O)/C(=C/C=C/c2ccco2)SC1=S (configuration not stated)	x	x	11%[10 µM]	-1%[9.22 µM]	x	x
O=C(NCc1ccco1)c1cnn2c1NC(c1ccccc1)CC2C(F)(F)F (configuration not stated)	28µM*	-12%	21%	3%	u	-4%
O=C(NCCc1csc(-c2cccnc2)n1)c1ccc(Br)o1	u	2%	13%	u	1	22µM*
Cc1c(C(=O)N2CCCCC2C)sc2ncnc(N3CCc4ccccc4C3)c12 (configuration not stated)	x	-9%	-44%	-27%	x	7.9µM*
Cc1oc(C(C)(C)C)cc1C(=O)NCc1ccc2c(c1)OCO2	x	5%	18%[10 µM]	17%[9.22 µM]	x	-5%
SMILES	HPGD block	CBFb-RUNX1 inh	HTT ATP protect	HttQ103 aggreg	PNC assembly inh	ALDH1A1 block
O=C(NC(CO)C(O)c1ccc([N+](=O)[O-])cc1)C(Cl)Cl (configuration not stated)	-1%	16%	u	-5%	x	-7%
O=C(Nc1ccc2ccccc2c1)c1ccc(NS(=O)(=O)c2ccc(Br)s2)cc1	-14%	-8%	33%[10 µM]	-26%	78	12%
COc1cc(N2C(=O)C=CC2=O)c(OC)cc1Cl	x	1%	3%[10 µM]	-11%[9.22 µM]	x	8.9µM*
Cc1ccc2sc(N(CCCN(C)C)C(=O)c3nc4ccccc4s3)nc2c1C	x	14%	-9%	-7%	x	3%
COc1ccccc1C(=O)Nc1nc(-c2ccc(S(=O)(=O)N3CCOCC3)cc2)cs1	u	-4%	-90%	2.5µM*	-20	u
CN1C=CC=C/C1=C1\SC(=S)N(C2CCCCC2)C1=O	-14%	-29%	-11%[10 µM]	12%	-8	14µM*
Nc1ncnc2c1ncn2[C@@H]1O[C@@H](CO)[C@H](O)[C@H]1O	-4%	-1%[21.7 µM]	11%[40.3 µM]	x	x	15%[20.9 µM]
Cc1cc(/C=C2/NC(=S)NC2=O)c(C)n1-c1cccnc1	x	-7%	-122%	0%	x	-4%
CCCCN(C(=O)c1ccc2c(c1)OCO2)c1ccccc1	x	8%	-10%	0%	x	14µM*
COCC1CCN(Cc2cn(-c3ccccc3F)nc2-c2cc(C)sc2C)CC1	x	4%	29%[10 µM]	7%[9.22 µM]	x	2%
Cc1ccc(S(=O)(=O)Nc2cccnc2Oc2ccc(Cl)cc2)cc1	x	6%	3%[10 µM]	12%[9.22 µM]	x	0.02µM*
CCc1c2c(nc3ccc(OC)cc13)-c1nc3ccccc3c(=O)n1C2	x	12%	x	x	x	x
N#Cc1c2n(c3c(=S)nc[nH]c13)CCCCC2	-27%	-3%	u	12%	-7	19µM*
COC(=O)c1ccc(C)c(NS(=O)(=O)c2ccc3c(c2)OCCO3)c1	-1%	3%	-7%[10 µM]	18%	-112*	7.9µM*
NC1CCN(c2c(F)cc3c(=O)c(C(=O)O)cn(C4CC4)c3c2Cl)C1 (configuration not stated)	x	2%	-1%[10 µM]	-3%[9.22 µM]	x	19%
Cc1ccc(Cn2c(CN3CCOCC3)nc3c2c(=O)n(C)c(=O)n3C)cc1	-15%	-3%	-12%[10 µM]	2%	-100*	10µM*
COc1cccc(C(=O)CN(C(=O)c2ccc(Cl)c(Cl)c2)N2C(=O)c3ccccc3C2=O)c1	-8%	-6%	5%	11%	u	14µM*
